Screen size: about 380,000 compounds; about 170 (0.045%) were called active. Only a selection was taken, and actives are over-represented in it overall. Values without a mark were called inactive. The call rests on the fitted dose curve; in most records, active means well fitted inhibition curve with a large enough effect; inconclusive means small, poorly fitted or top-dose-only effect; inactive means no such curve, though single readings can be large or run the other way.
On the % scale 0 is the no-effect control and ±100 the full control effect; potency means the concentration at half of the fitted maximal effect.

The target in the assay is Phosphoglycerate kinase, glycosomal (Trypanosoma brucei brucei) (UniProt P07378). The assay is described as follows: qHTS Assay to Find Inhibitors of Phosphoglycerate Kinase. To be noted: PGK/GAPDH coupled, Kinase-Glo luminescence, 60 min; series mostly up to 57.5 µM; activity change, negative = inhibition: at the top concentration. From the text: Several species of the Trypanosomatidae family of parasitic protozoans cause a spectrum of diseases throughout the tropical and subtropical world. Sleeping sickness, caused by two subspecies of Trypanosoma brucei, is endemic to areas of sub-Saharan Africa, while Chagas disease, a manifestation of Trypanosoma cruzi infection, is prevalent throughout Central and South America. In addition, many species of Leishmania are responsible for a range of cutaneous and visceral diseases, causing ulcers, destructive lesions and kalaazar, a lethal infection of the viscera. Collectively, these organisms infect 30 million people worldwide (~500 million live in endemic areas), and account for ~130,000 deaths annually. Given their debilitating and prevalent nature, trypanosomatid parasites impose a heavy medical, economic and social burden on entire populations, primarily in the developing world. The problem is further exacerbated by the fact that existing treatments have progressed little in the past 50 years, and current drugs show high toxicity and poor efficacy. […] Blood-stream stages of T. brucei are entirely dependent on glycolysis as a source of ATP, and the tricarboxylic acid cycle and oxidative phosphorylation are both repressed. Glycolysis in axenically cultured T. cruzi, representing the intracellular pathogenic stage, is also essential for these parasites. […] Previous studies have shown that the glycolytic enzyme, phosphoglycerate kinase (PGK), is a viable target for drugs to kill these parasites. […] NIH Molecular Libraries Probe Production Network [MLPCN] NIH Chemical Genomics Center [NCGC] MLPCN Grant: R03 MH093212 PI Name: Malcolm Walkinshaw, University of Edinburgh
Sequence of Phosphoglycerate kinase, glycosomal (Trypanosoma brucei brucei) (P07378 whole entry, looked up): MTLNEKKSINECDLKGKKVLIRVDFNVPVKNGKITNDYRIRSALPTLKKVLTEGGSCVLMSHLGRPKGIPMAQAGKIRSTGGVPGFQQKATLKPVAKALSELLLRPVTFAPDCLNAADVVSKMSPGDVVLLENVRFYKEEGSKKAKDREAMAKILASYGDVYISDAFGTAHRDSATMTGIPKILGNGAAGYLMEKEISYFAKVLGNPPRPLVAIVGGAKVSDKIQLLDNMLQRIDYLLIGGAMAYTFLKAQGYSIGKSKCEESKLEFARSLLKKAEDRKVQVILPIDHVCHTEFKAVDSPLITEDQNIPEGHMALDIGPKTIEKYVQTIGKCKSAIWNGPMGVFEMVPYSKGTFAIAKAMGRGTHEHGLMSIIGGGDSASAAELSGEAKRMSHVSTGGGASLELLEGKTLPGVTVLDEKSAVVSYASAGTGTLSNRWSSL
3ul of substrate/PGK buffer (columns 1,2,5-48) are dispensed into Greiner white solid bottom 1536-well assay plates; columns 3-4 receive only TEA buffer as 0x PGK controls. Compounds are then transferred via Kalypsys pin tool equipped with 1536-pin array (10nl slotted pins, V&P Scientific, San Diego, CA). Following addition of compound, 1ul of GAPDH (100nM final concentration, all columns) is added to initiate the reaction (this upstream coupling enzyme is necessary for in-well production of PGK substrate, 1,3-bisphosphoglycerate (1,3-BPG), which is unstable and not commercially available). The plates are then incubated at room temperature for 60 minutes. Kinase-Glo Plus reagent is added (2ul) and plates incubated for 10 minutes, before being transferred to a ViewLux high-throughput CCD imager (PerkinElmer) wherein single end-point measurements of luminescence are acquired using a clear filter. All reagents are diluted in an assay buffer consisting of 100mM TEA (pH 7.6), 5mM MgCl2 and 0.01% Tween-20.
Consider `COc1ccc(Cn2ccc3nc(C)c(C(=O)Nc4ccc(C)c(F)c4)cc3c2=O)cc1`, for which the “activity change, negative = inhibition” value is -7.62%.

For the compound `Cc1ccc(NC(=O)c2cn3c4c(ccc(Cl)c4c2=O)OC(C)C3)cc1C` (stereo not drawn), the call was inactive.

In the case of `CC1=C(C(=O)OCC(C)C)C(c2ccc(OCc3ccccc3)cc2)N2C(=O)CCSC2=N1` (stereo not drawn), the “activity change, negative = inhibition” value is 10.3%.

As for `COc1ccccc1C1C(C(=O)N2CCCCC2)=C(C)Nc2nc3ccccc3n21` (stereo not drawn), the “activity change, negative = inhibition” value is -1.37%.

For `Cc1ccc(NC(=O)Cn2cnc3nc4c(cc3c2=O)CCCC4)cc1Cl`, the “activity change, negative = inhibition” value was -6.55%.

As to `NC(=O)[C@H]1CC2(CC(c3cccc(NC(=O)[C@H]4CCC(=O)N4)c3)=NO2)CN1C(=O)c1ccccc1C(=O)c1ccccc1` (stereo partly drawn), the outcome was inactive.

For the compound `CCc1ccccc1NC(=O)CSc1nnc(-c2ccccc2)c(-c2ccccc2)n1`, the “activity change, negative = inhibition” value is 9.96%.

For `Cc1ccccc1C(=O)Nc1nnc(S(=O)(=O)N(C)c2ccc(Cl)cc2)s1`, the “activity change, negative = inhibition” value is -7.58%.

Consider `CCOc1ccc(NC(=O)Cn2cc(C(=O)c3ccc(C)cc3)c(=O)c3cc4c(cc32)OCCO4)cc1`, for which the compound was called inactive.

Take `COc1ccccc1CNC(=O)CCn1c(=O)c2ccccc2n(CC(=O)Nc2ccc(Br)cc2F)c1=O`: the “activity change, negative = inhibition” value is -3.68%.

In the case of `O=C(CSc1nc2ccccc2nc1Cc1ccccc1)N1CCCCC1`, the “activity change, negative = inhibition” value is -9.31%.

For `COc1ccc(CCNC(=O)c2cn(C)c3ccc(S(=O)(=O)N(C)C4CCCCC4)cc3c2=O)cc1OC`, the compound was classed as inactive.

As for `COc1ccc(-n2c(SCC(N)=O)nc3c(oc4ccccc43)c2=O)cc1`, the “activity change, negative = inhibition” value was 5.05%.

For the compound `Cc1ccc(Cn2c(=O)n(CCCC(=O)NCc3ccccc3Cl)c(=O)c3ccccc32)cc1`, the “activity change, negative = inhibition” value is -2.7%.

Regarding `COc1ccc2c(c1)C=C(C(=O)NCc1cc(Br)ccc1OC)CO2`, the outcome was inactive.

Take `CCc1nnc2c3ccccc3nc(N3CCN(c4ccc(C)cc4C)CC3)n12`: the “activity change, negative = inhibition” value was -2.29%.

Turning to `CSc1ccc(CCNC(=O)c2cc(C)nc3c2c(C)nn3-c2cccc(F)c2)cc1`, the “activity change, negative = inhibition” value was -6.82%.

On to `CCCN(CCC)CCNC(=O)c1ccc2c(c1)NC(=O)C(CS(=O)(=O)Cc1cccc(Br)c1)N2` (stereo not drawn), for which the “activity change, negative = inhibition” value was -1.96%.

With `COc1cccc(NC(=O)CN2C(=O)c3ccccc3Sc3ncccc32)c1`, the “activity change, negative = inhibition” value was -0.909%.

Regarding `Cc1c(C(=O)N(C)C)sc2c1c(=O)n(-c1ccc(F)cc1)c(=O)n2CC(=O)N(C)c1ccccc1`, the “activity change, negative = inhibition” value is 8.29%.

For the compound `COc1ccccc1NC(=O)c1oc2ccccc2c1NC(=O)C(C)C`, the “activity change, negative = inhibition” value is -7.07%.

Turning to `C=C(C)C(=O)Nc1cccc(C2=NOC3(C2)C[C@H](C(N)=O)N(C(=O)C(c2ccccc2)c2ccccc2)C3)c1` (stereo partly drawn), the Potency is 7.94 µM (active).

For `CCCCOc1ccc(CNC(=O)c2ccc3c(c2)N(C)C(=O)C2CCCCN32)cc1` (stereo not drawn), the “activity change, negative = inhibition” value was -2.79%.

Take `CCCC(=O)Nc1cc(C(=O)NCc2ccc(OC)cc2)ccc1S(=O)(=O)c1ccc(Cl)cc1`: the “activity change, negative = inhibition” value is 3.14%.

Take `Cc1ccc(CCNC(=O)c2nnc(Cc3cccc(F)c3)o2)cc1`: the “activity change, negative = inhibition” value is -3.81%.

With `CC(C)Oc1ccc(CNC(=O)C2CCN(c3nc4ccccc4n(C)c3=O)CC2)cc1`, the “activity change, negative = inhibition” value is 3.34%.

For the compound `COc1ccccc1CNC(=O)c1ccccc1NC(=O)c1nsc2ccccc12`, the “activity change, negative = inhibition” value is -6.03%.

For the compound `Cc1cc(C)cc(NC(=O)CSc2oc(-c3ccccc3)nc2S(=O)(=O)c2ccc(Cl)cc2)c1`, the outcome was inactive.

In the case of `O=C1CCCc2cc(S(=O)(=O)N3CCCC(C(=O)NCc4ccccc4)C3)ccc2N1` (stereo not drawn), the “activity change, negative = inhibition” value is 6.57%.

For `CCCCCn1c(CCCNC(=O)c2ccccc2OC)nc2ccccc21`, the “activity change, negative = inhibition” value was 2.09%.

Regarding `COc1ccc(SCc2cc(=O)c3ccc(C)c(C)c3[nH]2)cc1`, the “activity change, negative = inhibition” value is -6.17%.

For `O=C(OCc1cc(=O)n2nc(C3CC3)sc2n1)c1ccccc1Cl`, the “activity change, negative = inhibition” value is -8.07%.

For `Cc1ccccc1CNC(=O)C(=O)NCC(c1cccs1)S(=O)(=O)c1cccs1` (stereo not drawn), the “activity change, negative = inhibition” value is 9.59%.

Consider `CCOc1ccc(-n2nc3ccc(NC(=O)c4ccc(OC)c(Cl)c4)cc3n2)cc1`, for which the “activity change, negative = inhibition” value is 9.53%.

Take `COc1ccccc1CNC(=O)c1ccc(-n2c(C)cc3c2CCCC3)cc1`: the “activity change, negative = inhibition” value was 3.07%.

As for `CC(C)c1ccc(NC(=O)CN(C)S(=O)(=O)c2ccc3c(c2)c(=O)n(C)c(=O)n3C)cc1`, the “activity change, negative = inhibition” value is 3.59%.

Regarding `CCOc1ccccc1NC(=O)Cn1c2ncccc2c(=O)n1-c1ccc(C)c(C)c1`, the “activity change, negative = inhibition” value is -2.74%.

Take `O=C(/C=C/c1cn(CC(O)CN2CCc3ccccc32)c2ccccc12)c1ccc(Br)cc1` (stereo not drawn): the “activity change, negative = inhibition” value is -0.876%.

With `O=C(COc1ccc(Cl)cc1)N(Cc1ccco1)Cc1ccco1`, the “activity change, negative = inhibition” value is -6.16%.

Take `O=C(C1CCCN(S(=O)(=O)c2cccc3nonc23)C1)N1CCN(c2ccccc2F)CC1` (stereo not drawn): the “activity change, negative = inhibition” value was 0.227%.

For the compound `CCOC(=O)C1CCCN(CC(=O)Nc2cc(C)c3c(=O)oc4ccccc4c3n2)C1` (stereo not drawn), the result was inactive.

`Cc1ccc(-c2onc(C)c2C)cc1S(=O)(=O)Nc1ccccn1`: the outcome was inactive.

Take `Cc1ccc2nc(-c3ccc(O)cc3)c(Nc3ccc4c(c3)OCO4)n2c1`: the “activity change, negative = inhibition” value was 0.889%.

On to `Cc1ccc(-c2nc(Cn3c(=O)cc(-c4ccccc4)c4c(C)nn(C)c43)c(C)o2)cc1`, for which the “activity change, negative = inhibition” value is -5.33%.

Turning to `COc1cccc(C(=O)Nc2ccc(-c3cc(C(F)(F)F)nn3-c3ccccc3)cc2)c1`, the “activity change, negative = inhibition” value was 6.52%.

On to `CC(C)Cn1c(-c2ccc(S(=O)(=O)N3CCOCC3)cc2)csc1=Nc1cc(Cl)ccc1Cl`, for which the compound was called inactive.

On to `O=C(Nc1ccc(C(=O)OCc2cc(=O)n3nc(C4CC4)sc3n2)cc1)c1ccc(F)cc1`, for which the “activity change, negative = inhibition” value was -0.294%.

Regarding `Cc1oc2ncnc(N3CCOCC3)c2c1C(=O)NCCc1ccccc1`, the “activity change, negative = inhibition” value was -4.29%.

Take `Oc1ccccc1-c1nc2ccc(Cl)cn2c1Nc1ccc2c(c1)OCCO2`: the compound was called inactive.

In the case of `COC(=O)c1c(NC(=O)C(C)Oc2ccc(Cl)c(C)c2)sc(C)c1C` (stereo not drawn), the outcome was inactive.

As for `Cc1ccc(N(CC(=O)NCC(C)c2ccccc2)S(=O)(=O)N(C)C)cc1` (stereo not drawn), the “activity change, negative = inhibition” value is -4.73%.

On to `Cc1nn2c(=O)cc(COC(=O)c3cccc(NC(=O)COc4ccccc4Cl)c3)nc2s1`, for which the compound was called inactive.

Turning to `NS(=O)(=O)c1ccc(NC(=O)C(=O)Nc2ccc3nc4n(c(=O)c3c2)CCCCC4)cc1`, the outcome was inactive.
